Experimental data published in ChEMBL document CHEMBL4513141, “CO-ADD screening of NIH (USA) - Clinical Collection” (2021).
Results with a measured potency or affinity are listed apart.

What was measured:
Staphylococcus aureus = settings: Concentration 20 uM; ASSAY_TEST Inhibition of Bacterial Growth; detection method Absorption (OD600); MEDIA CAMHB; plate type 384well; NBS; CORNING #3640; time 18 hr
Escherichia coli = settings: Concentration 20 uM; ASSAY_TEST Inhibition of Bacterial Growth; detection method Absorption (OD600); MEDIA CAMHB; plate type 384well; NBS; CORNING #3640; time 18 hr

Structure (SMILES) | Inhibition (Staphylococcus aureus) | Inhibition (Escherichia coli)
Br.CN1[C@@H]2CC(OC(=O)[C@H](CO)c3ccccc3)C[C@H]1[C@@H]1O[C@@H]12.O.O.O (stereo partly drawn) | 15.22% | 
Br.COc1ccc2c(c1)[C@]13CCCC[C@@H]1[C@H](C2)N(C)CC3.O [DEXTROMETHORPHAN HYDROBROMIDE] | 17.11% | 4.79%
CC(NC(C)(C)C)C(=O)c1cccc(Cl)c1.Cl (stereo not drawn) [BUPROPION HYDROCHLORIDE] | -23.91% | 5.32%
C[C@]12CC[C@H]3[C@@H](CCC4=CC(=O)CC[C@@]43C)[C@@H]1CC[C@@H]2O [TESTOSTERONE] | -3.69% | -8.96%
CN1C(=O)CN=C(c2ccccc2)c2cc([N+](=O)[O-])ccc21 [NIMETAZEPAM] | 10.78% | 1.04%
O=C(O[C@@H]1Cc2c(O)cc(O)cc2O[C@@H]1c1cc(O)c(O)c(O)c1)c1cc(O)c(O)c(O)c1 [EPIGALOCATECHIN GALLATE] | 13.39% | 5.85%
CCCN1C[C@H](CSC)C[C@@H]2c3cccc4[nH]cc(c34)C[C@H]21.CS(=O)(=O)O [PERGOLIDE MESYLATE] | 12.62% | 4.25%
COC(=O)C[C@](O)(CCCC(C)(C)O)C(=O)O[C@@H]1C(OC)=C[C@]23CCCN2CCc2cc4c(cc2[C@H]13)OCO4 [OMACETAXINE MEPESUCCINATE] | 10.39% | 7.87%
NC(=O)OCCCc1ccccc1 [PHENPROBAMATE] | 11.43% | 2.85%
CCN(CC)CCOC(=O)C(O)(c1ccccc1)c1ccccc1.Cl | 13% | -0.91%
CC(O)(CS(=O)(=O)c1ccc(F)cc1)C(=O)Nc1ccc(C#N)c(C(F)(F)F)c1 (stereo not drawn) [BICALUTAMIDE] | -1.51% | 6.59%
CN1C(=O)COc2c(C(=O)NC3CN4CCC3CC4)cc(Cl)cc21.Cl (stereo not drawn) | 14.32% | 3.95%
C[C@H](CCC(=O)O)[C@H]1CC[C@H]2[C@@H]3[C@@H](O)C[C@@H]4C[C@H](O)CC[C@]4(C)[C@H]3CC[C@]12C [URSODIOL] | 5.15% | 2.26%
Cl.O=C1CC[C@@]2(O)[C@H]3Cc4ccc(O)c5c4[C@@]2(CCN3CC2CC2)[C@H]1O5 [NALTREXONE HYDROCHLORIDE] | 14.26% | 5.04%
CNCC(O)c1ccc(O)cc1 (stereo not drawn) [OXEDRINE] | -16.09% | 6.6%
CN(C)CCc1c[nH]c2ccc(C[C@H]3COC(=O)N3)cc12 [ZOLMITRIPTAN] | 3.79% | 7.38%
COc1cc(CNC(=O)CCCC/C=C\C(C)C)ccc1O [ZUCAPSAICIN] | 14.17% | 0%
CC(C)NCC(O)COc1cccc2[nH]ccc12 (stereo not drawn) [PINDOLOL] | 7.44% | 5.35%
O=C(O)C(Cl)Cl [DICHLOROACETIC ACID] | 11.87% | 3.62%
Cc1c(O)c(=O)ccn1C [DEFERIPRONE] | 9.56% | -6.38%
Cl.O.Oc1ccc2c3c1O[C@H]1c4[nH]c5ccccc5c4C[C@@]4(O)C(C2)N(CC2CC2)CC[C@]314 | -20.11% | 6.59%

Structure (SMILES) | Inhibition (Staphylococcus aureus) | Inhibition (Escherichia coli)
O.O=P1(N(CCCl)CCCl)NCCCO1 (stereo not drawn) [CYCLOPHOSPHAMIDE] | 2.64% | 1.99%
Cc1ccnc2c1NC(=O)c1cccnc1N2C1CC1 [NEVIRAPINE] | 12.92% | -0.52%
Cl.O[C@@H]1CCCC[C@H]1N1CCC(c2ccccc2)CC1 | 14.8% | 1.48%
CN1[C@@H](CC(=O)c2ccccc2)CCC[C@H]1C[C@H](O)c1ccccc1.Cl [LOBELINE HYDROCHLORIDE] | 13.97% | -0.94%
C[C@H](CCC(=O)O)[C@H]1CC[C@H]2[C@@H]3C(=O)C[C@@H]4CC(=O)CC[C@]4(C)[C@H]3CC(=O)[C@]12C [DEHYDROCHOLIC ACID] | 8.43% | 9.29%
Cc1ccc(-c2nc3ccc(C)cn3c2CC(=O)N(C)C)cc1.Cc1ccc(-c2nc3ccc(C)cn3c2CC(=O)N(C)C)cc1.O=C(O)C(O)C(O)C(=O)O [ZOLPIDEM TARTRATE] | 4.54% | -2.63%
CC(C)CC(N(C)C)C1(c2ccc(Cl)cc2)CCC1 (stereo not drawn) [SIBUTRAMINE] | 0.87% | 6.8%
COCCCOc1ccnc(C[S+]([O-])c2nc3ccccc3[nH]2)c1C (stereo not drawn) [RABEPRAZOLE] | 10.37% | 7.16%
CCC1(c2ccc(N)cc2)CCC(=O)NC1=O (stereo not drawn) [AMINOGLUTETHIMIDE] | -4.21% | 2.02%
CN1CC[C@@]23CCCC[C@@H]2[C@@H]1Cc1ccc(O)cc13.O=C(O)C(O)C(O)C(=O)O | 4.84% | 6.67%
c1ccc2c(c1)Nc1ccccc1S2 [PHENOTHIAZINE] | -22.92% | 9.21%
CC(C)(C)NCC(O)c1cc(O)cc(O)c1.O=S(=O)(O)O (stereo not drawn) | 5.47% | 5.21%
C[C@]12CC[C@H](O)CC1=CC[C@@H]1[C@@H]2CC[C@@]2(C)[C@H]1CC[C@]2(C)O [METHANDRIOL] | 0.46% | 5.99%
Cc1c(OCC(F)(F)F)ccnc1C[S+]([O-])c1nc2ccccc2[nH]1 (stereo not drawn) [LANSOPRAZOLE] | 16.66% | -0.87%
Cc1ncc2n1-c1ccc(Cl)cc1C(c1ccccc1F)=NC2.Cl [MIDAZOLAM HYDROCHLORIDE] | -27.39% | 7.58%
Nc1nc2ccc(Cl)cc2c2nc(-c3ccco3)nn12 [CGS-15943] | 11.02% | 5.2%
C#CCN(C)[C@H](C)Cc1ccccc1.Cl [SELEGILINE HYDROCHLORIDE] | -22.3% | 3.38%
C=C(C)CN1CC[C@]23c4c5ccc(O)c4O[C@H]2c2[nH]c4ccccc4c2C[C@@]3(O)C1C5.Cl.O | 1.35% | 1.94%
COc1ccc2[nH]cc(C3=CCNCC3)c2c1.COc1ccc2[nH]cc(C3=CCNCC3)c2c1.O=C(O)CCC(=O)O | 16.86% | 5.51%
Br.Br.CN1CC[C@]2(c3cccc(O)c3)Cc3nc4ccccc4cc3C[C@H]2C1.O | 5.38% | 1.66%
NC(=O)C[S+]([O-])C(c1ccccc1)c1ccccc1 (stereo not drawn) [MODAFINIL] | 3.29% | 4.2%

Structure (SMILES) | Inhibition (Staphylococcus aureus) | Inhibition (Escherichia coli)
O=C1CN=C(c2ccccc2)c2cc([N+](=O)[O-])ccc2N1 [NITRAZEPAM] | 7.65% | 5.89%
CCOC(=O)c1cncn1[C@H](C)c1ccccc1 [ETOMIDATE] | 11.17% | 2.26%
CS(=O)(=O)Nc1ccc(Cc2noc(-c3ccc4[nH]cc(CCN)c4c3)n2)cc1.O.O | 12.02% | 7.87%
Cl.N=C(N)NC(=O)c1nc(Cl)c(N)nc1N.O.O [AMILORIDE HYDROCHLORIDE] | 11.17% | 2.12%
CNCCC(Oc1ccc(C(F)(F)F)cc1)c1ccccc1.Cl (stereo not drawn) [FLUOXETINE HYDROCHLORIDE] | 15.46% | 2.53%
CN/C(=N\CCSCc1nc[nH]c1C)NC#N [CIMETIDINE] | 12.6% | -4.2%
C=C1C[C@@H]2[C@H](CC[C@]3(C)C(=O)CC[C@@H]23)[C@@]2(C)C=CC(=O)C=C12 [EXEMESTANE] | 13.66% | -6.95%
CC1CCC[C@H](O)CCCCCc2cc(O)cc(O)c2C(=O)O1 (stereo partly drawn) | 10.2% | 1.45%
CC(COc1ccccc1)N(CCCl)Cc1ccccc1.Cl (stereo not drawn) [PHENOXYBENZAMINE HYDROCHLORIDE] | 12.58% | 3.59%
COc1cc([C@@H]2c3cc4c(cc3[C@H](O)[C@H]3COC(=O)[C@H]23)OCO4)cc(OC)c1OC [PODOFILOX] | 6.19% | 3.91%
CC(C(=O)O)c1ccc(-c2ccccc2)c(F)c1 (stereo not drawn) [FLURBIPROFEN] | 10.54% | -5.67%
CCOC(=O)C1=C(COCCN)NC(C)=C(C(=O)OC)C1c1ccccc1Cl (stereo not drawn) [AMLODIPINE] | -19.31% | 5.81%
CNC1=Nc2ccc(Cl)cc2C(c2ccccc2)=[N+]([O-])C1 [CHLORDIAZEPOXIDE] | 15.47% | 3.48%
COc1ccc2[nH]cc(CCN)c2c1 [5-METHOXYTRYPTAMINE] | 3.43% | -0.18%
Cl.c1ccc2c(CC3=NCCN3)cccc2c1 [NAPHAZOLINE HYDROCHLORIDE] | 21.19% | 2.28%
Cl.NCC(O)c1ccc(O)c(O)c1 (stereo not drawn) | 10.44% | 0.24%
C[C@]12CC[C@H]3[C@@H](CCC4=CC(=O)CC[C@@H]43)[C@@H]1CC[C@@H]2O [NANDROLONE] | -0.13% | 1.44%
CC[N+](C)(C)c1cccc(O)c1.[Cl-] [EDROPHONIUM CHLORIDE] | 15.74% | 2.93%
c1cncc([C@@H]2CCCN2)c1 [NORNICOTINE] | 12.8% | -3.23%
CCOC(=O)C1(c2ccccc2)CCN(CCC(C#N)(c2ccccc2)c2ccccc2)CC1.Cl [DIPHENOXYLATE HYDROCHLORIDE] | 14.18% | -7.43%
